# Molecular target: PROC
# Test: pooled miR-30 sensor sort-seq; sequence = guide strand
# Conditions: shRNA
# Further: reference of the scale not given here.
row,Sequence,sensor-assay potency score (higher = more potent)
1,TTGCTCATGACCTCGCTGCACT,-0.963
2,TTGTCGGTGGTGCTCTTGCTGT,-1.32
3,TGACTTTGGTGTAAACGCCGTA,-0.165
4,ATTGAGGAAGCTCACCTCGCGC,-1.35
5,TCATTGTCGGTGGTGCTCTTGC,-0.681
6,AAGTTGAGGACGAAGGTGCGGT,-0.189
7,TTTGCGGATCCGCAGCACCTGG,-1.65
8,TTTGGTGTAAACGCCGTAGTTG,-0.456
9,ATGTTGCTCATGACCTCGCTGC,-0.588
10,TTCTCAGACACCATGTTGCTCA,0.141
11,TCGCTGCTGGAGAACACTGAGT,-1.33
12,TTGGTGTAAACGCCGTAGTTGT,-1.16

# Molecular target: PRODH2
# Test: as above
# Conditions: shRNA
row,Sequence,sensor-assay potency score (higher = more potent)
1,TGAAAATACGGTTCTCACGTTT,0.0951
2,AAACGCTGTAGTGTTATTGAAT,-0.964
3,AATACATTTGAAAATACGGTTC,-0.869

# From the OligoGym collection
